# Screening results: PubChem BioAssay, Johns Hopkins Ion Channel Center
# KCNQ2 enhance: potentiators of rat KCNQ2 potassium channel; B-score at 10 µM; Potassium voltage-gated channel subfamily KQT member 2 (Rattus norvegicus), O88943; CHO-K1 KCNQ2, FluxOR thallium flux fluorescence; hits give high values; hit rate 0.54% among 310,000; AID 2239, 2010;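 active = fluorescence ratio B-score at least 3 SD of library B-scores, with initial fluorescence B-score within 3 of them, cut at about 5.3 in these data; same plate scores as AID 2156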;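 also: B-score of peak minus minimum over baseline fluorescence ratio after K+ and Tl+ stimulus; positive B-score means potentiation of KCNQ2 with more thallium influx and brighter signal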
# KCNQ2 inh: rat KCNQ2 potassium channel inhibitors, primary screen, cell-based, CHO-K1, FluxOR thallium flux, B-score; 20 min; hits give low values; AID 2156, 2009; B-score at 10 µM; hit rate 1.1% among 310,000; Potassium voltage-gated channel subfamily KQT member 2 (Rattus norvegicus), O88943;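 active = fluorescence ratio B-score at most minus 3 library SDs, with starting brightness B-score within 2 library SDs, cut at about -5.5 in these data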
# Kir21 conf inh: mouse Kir2.1 channel blockers, retest, confirmation, cell-based, FluxOR thallium flux, duplicate. Tl flux remaining, % of negative control (hits give low values), % at 10 µM. Kir2.1-expressing cells, FluxOR thallium flux fluorescence; hits give low values. AID 2032, 2009. hit rate 41% among 2,300. shares compounds with KCNQ2 enhance;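 active = Primary-screen hit whose thallium flux fell at least 3 control SD below untreated wells in both duplicates, with normal baseline fluorescence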;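 also: 0% = blank wells without stimulus and 100% = stimulated no-compound controls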
# HEK293 ctr: parental HEK293 activity in Kir2.1 inhibitor counter-screen; shares compounds with KCNQ2 enhance; parental HEK293 cells, FluxOR thallium flux fluorescence; 0% = unstimulated blank wells; FluxOR signal as % of negative control (100 = no effect), % at 10 µM; hit rate 19% among 2,300; AID 2105;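 active = dye signal at least 3 control SD above or below untreated wells in both duplicates, raw fluorescence within 3, either direction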;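 also: percent is based on the flux ratio of peak minus minimum fluorescence over baseline F0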
# CHO-K1 ctr: nonspecific thallium flux increase in parental CHO-K1, confirmation, counter-screen for KCNQ2 potentiator project, cell-based, FluxOR thallium flux, duplicate. AID 2282, 2010. hit rate 43% among 1,200. activity increase over 3SD of controls, % at 10 µM. shares compounds with KCNQ2 enhance. parental CHO-K1 cells, FluxOR thallium flux fluorescence; zero = vehicle mean+3SD, 100% = vehicle-minus-blank window;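 active = signal rise of at least 3 SD above the untreated control mean, in both duplicate wells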;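 also: counter screen of KCNQ2 potentiator hits so any rise reflects channel-independent effects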
# KCNQ1 pot spec: human KCNQ1 channel potentiation off-target, confirmation, selectivity assay for KCNQ2 potentiator project, cell-based, CHO, FluxOR thallium flux; shares compounds with KCNQ2 enhance; CHO KCNQ1 stable, FluxOR thallium flux fluorescence; beyond 3SD, as % of vehicle-control signal; activation over 3SD threshold, % at 10 µM; hit rate 28% among 1,200;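 active = fluorescence ratio rise of at least 3 SD of vehicle wells above their mean, in both replicate wells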;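 also: 0% = vehicle mean plus 3 SD and 100% = vehicle minus unstimulated blank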
# Target sequence (P51787 whole entry, looked up): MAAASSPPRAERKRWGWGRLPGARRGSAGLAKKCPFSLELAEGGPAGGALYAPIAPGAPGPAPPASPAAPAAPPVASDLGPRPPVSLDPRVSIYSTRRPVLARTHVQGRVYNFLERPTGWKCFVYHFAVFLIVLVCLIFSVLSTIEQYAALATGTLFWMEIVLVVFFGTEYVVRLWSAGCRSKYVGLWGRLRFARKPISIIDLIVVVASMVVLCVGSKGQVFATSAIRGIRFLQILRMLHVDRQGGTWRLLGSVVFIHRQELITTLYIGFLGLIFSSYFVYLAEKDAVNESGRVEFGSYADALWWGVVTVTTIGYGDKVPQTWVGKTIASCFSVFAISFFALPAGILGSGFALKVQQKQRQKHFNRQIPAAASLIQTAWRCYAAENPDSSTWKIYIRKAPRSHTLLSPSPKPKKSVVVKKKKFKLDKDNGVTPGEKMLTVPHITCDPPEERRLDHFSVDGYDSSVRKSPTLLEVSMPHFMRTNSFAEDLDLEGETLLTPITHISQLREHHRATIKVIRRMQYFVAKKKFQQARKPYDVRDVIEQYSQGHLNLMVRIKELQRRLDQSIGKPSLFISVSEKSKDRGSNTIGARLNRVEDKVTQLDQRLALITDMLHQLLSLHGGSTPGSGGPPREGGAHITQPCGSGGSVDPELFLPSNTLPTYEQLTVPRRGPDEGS
# KCNQ2 pot confirm: rat KCNQ2 channel potentiators, confirmation, cell-based, CHO, FluxOR thallium flux, duplicate; potentiation, less the hit threshold, % at 10 µM; hit rate 68% among 1,200; shares compounds with KCNQ2 enhance; CHO-KCNQ2 cells, FluxOR thallium flux fluorescence;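 active = fluorescence ratio rising 3 SD or more over the vehicle control mean in both replicates, plus primary screen hit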;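 also: peak minus minimum thallium fluorescence divided by baseline after K/Tl stimulus; 0% = vehicle mean plus 3 SD and 100% = vehicle minus unstimulated blank difference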
# Kir2-1 sel: mouse Kir2.1 channel activation off-target, confirmation, selectivity assay for KCNQ2 potentiator project, cell-based, HEK293, FluxOR thallium flux; shares compounds with KCNQ2 enhance; hit rate 2% among 1,200; HEK293 Kir2.1, FluxOR thallium flux fluorescence; activity over 3SD threshold, % at 10 µM;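 active = fluorescence ratio rise of at least 3 SD above the vehicle-control mean, seen in both replicates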;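 also: 0% = vehicle mean plus 3 SD and 100% = vehicle minus no-stimulus blank window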
# KCNQ2 W236L MoA: potentiators of retigabine-insensitive KCNQ2 W236L, mechanism study for KCNQ2 potentiator project, cell-based, rat KCNQ2 W236L, CHO, automated patch clamp | shares compounds with KCNQ2 enhance | automated patch clamp current | current increase over 3SD of negative controls (%), hits give high values, % at 25 µM | hit rate 10% among 940 | AID 2558, 2010;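 active = current increase at least 3 SD of the untreated controls above them in both duplicate recordings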
# * marks the source's active call; other numbers are inactive results; i = inactive; x = no result shown. Sampled rows, rich in hits. Any-hit rate of the full collection: about 1.6%.
SMILES,KCNQ2 enhance,KCNQ2 inh,Kir21 conf inh,HEK293 ctr,others
CCOC(=O)C1=NN(C(C)=O)C2C(=O)N(CC)C(=O)C12 (configuration not stated),x,i,x,x,
O=[N+]([O-])c1ccc(/C=N/NC2=NS(=O)(=O)c3ccccc32)cc1,1.41,i,x,x,
COc1ccc(C)cc1NC(=O)CSc1nc2ccccc2nc1N1CCCCC1,x,i,x,x,
Cc1ccc(C2CC2C(=O)NNC(=S)Nc2cccc(Cl)c2)cc1 (configuration not stated),18*,i,i,i,CHO-K1 ctr=-2.5;KCNQ1 pot spec=-4.8;KCNQ2 pot confirm=83.9*;Kir2-1 sel=-36.5;KCNQ2 W236L MoA=i
O=C(NCc1ccccc1)c1cccc(COc2ccc(Cl)cc2)c1,x,i,x,x,
CC(C)c1nc2sc3c(=O)[nH]c(=S)[nH]c3c2c2c1CCCC2,8.97*,i,i,132.5%*,CHO-K1 ctr=-18.2;KCNQ1 pot spec=-7.9;KCNQ2 pot confirm=-15.8;Kir2-1 sel=-30.1
CCOc1ccc(C(C)NC(=O)C2CCCC2)cc1 (configuration not stated),1.54,i,x,x,
N=C1/C(=C\c2ccc(-c3cc(Cl)cc(Cl)c3)o2)C(=O)N=C2SC=C(c3ccccc3)N12,0.75,i,x,x,
O=C(NCCN1CCOCC1)c1ccccc1N1C(=O)[C@@H]2Cc3c([nH]c4ccccc34)C(c3ccccc3)N2C1=O (some centres not stated),x,i,x,x,
CCSC(=S)c1c(C)[nH]n(-c2ccccc2)c1=O,7.04*,i,i,221.5%*,CHO-K1 ctr=-21.3;KCNQ1 pot spec=-9.4;KCNQ2 pot confirm=-3.7;Kir2-1 sel=-28.5;KCNQ2 W236L MoA=i
CCCCn1c(-c2csc(CCC)c2)n[nH]c1=S,9.07*,i,i,171.5%*,CHO-K1 ctr=-13.7;KCNQ1 pot spec=-14.3;KCNQ2 pot confirm=19.6*;Kir2-1 sel=-48.7;KCNQ2 W236L MoA=i
O=C(NCc1cccs1)C12CC3CC(CC(C3)C1)C2,0.94,i,x,x,
Cc1ccc(NC(=O)CSC(N)=O)cc1Cl,5.29,i,i,i,CHO-K1 ctr=-23.5;KCNQ1 pot spec=-21.8;KCNQ2 pot confirm=3.0*;Kir2-1 sel=-41.8;KCNQ2 W236L MoA=i
CN1CCc2c(sc(NC(=O)c3ccc4ccccc4c3)c2C(N)=O)C1,x,i,x,x,
Cc1onc(-c2ccccc2)c1CNS(=O)(=O)c1cccc(Cl)c1,0.47,i,58.0%*,i,
CCOC(=O)C1CCN(S(=O)(=O)Cc2ccccc2)C1=O (configuration not stated),0.35,i,x,x,
O=C(NC(=S)NNC(=O)c1cccs1)c1ccccc1,x,i,x,x,
Cc1ccc(Cl)cc1N1CCN(C(=O)CCS(=O)(=O)c2ccc3c(c2)NC(=O)CO3)CC1,2.36,i,x,x,
CCOc1ccc(-n2cc(-c3ccccc3)c3c(=S)nc[nH]c32)cc1,6.9*,i,i,148.0%*,CHO-K1 ctr=11.3*;KCNQ1 pot spec=-16.4;KCNQ2 pot confirm=0.0*;Kir2-1 sel=-27.2;KCNQ2 W236L MoA=i
CC1CCc2sc(C(=O)NN=C3CCC(c4ccccc4)CC3)cc2C1 (configuration not stated),0.75,i,x,x,
O=C(Nc1cccc(Cl)c1N1CCCC1)c1ccc([N+](=O)[O-])o1,0.07,i,x,x,
Fc1cccc2sc(Nc3nnc(-c4ccccc4)o3)nc12,25.9*,i,i,449.0%*,CHO-K1 ctr=1.3*;KCNQ1 pot spec=-20.9;KCNQ2 pot confirm=62.5*;Kir2-1 sel=1.1*;KCNQ2 W236L MoA=i
COc1ccc(/C=C2\SC(=N)N(c3nccs3)C2=O)cc1OC,4.81,i,x,x,
O=c1c2ccccc2c(C=NCCCN2CCOCC2)c(O)n1Cc1ccccc1,x,i,64.5%*,i,
CC(=O)CN1Cc2ccccc2/C1=N\C(=O)Nc1ccccc1,1.03,i,x,x,
SMILES,KCNQ2 enhance,KCNQ2 inh,Kir21 conf inh,HEK293 ctr,others
COC(=O)c1ccc(CNCC(=O)Nc2ccc(C(=O)OC)cc2)cc1,0.64,i,x,x,
NC(=O)SCC(=O)Nc1ccc(Cl)cc1,6*,i,i,i,CHO-K1 ctr=-10.3;KCNQ1 pot spec=19.8*;KCNQ2 pot confirm=19.5*;Kir2-1 sel=-39.9;KCNQ2 W236L MoA=i
CCn1c(CSc2ncn[nH]2)nc2cc(C(=O)O)ccc21,x,i,x,x,
Nc1c(-c2ccccc2Cl)cnn1-c1cccc([N+](=O)[O-])c1,5.35*,i,i,127.0%*,CHO-K1 ctr=-19.6;KCNQ1 pot spec=-33.1;KCNQ2 pot confirm=2.3*;Kir2-1 sel=-25.1;KCNQ2 W236L MoA=i
Cc1cc(C(=O)N2CCCC(N3CCN(c4ccccc4C)CC3)C2)n(C)n1 (configuration not stated),0.03,i,x,x,
CC(C)(C)C(=O)NC(=S)NNC(=O)C(c1ccccc1)c1ccccc1,6.64*,i,i,65.5%*,CHO-K1 ctr=-4.8;KCNQ1 pot spec=-12.7;KCNQ2 pot confirm=-12.3;Kir2-1 sel=-22.4
CCCCn1c(N)c(N(CCOC)C(=O)c2cc(-c3ccc(C)cc3)nc3ccccc23)c(=O)[nH]c1=O,x,i,x,x,
C=CCc1ccccc1OCC(O)CN1CCN(Cc2ccc3c(c2)OCO3)CC1 (configuration not stated),1.44,i,x,x,
Clc1ccc(OCCCNCc2ccccc2)c(Br)c1,x,i,9.5%*,74.0%*,
CCOC(=O)c1c(-c2ccc(C)cc2)csc1NC(=O)c1ccc(N2C(=O)CCC2=O)cc1,x,i,x,x,
O=C(COC(=O)C1(c2ccccc2F)CCCC1)NCc1cccs1,x,i,73.0%*,i,
COc1ccc(-n2c(Cc3cccn3C)nnc2SCC(=O)Nc2ccc(F)cc2F)cc1,x,i,x,x,
CCSc1cc(N2CCCC2)nc(-c2cccc(C)c2)n1,x,i,x,x,
O=c1[nH]cc(N=Cc2cc([N+](=O)[O-])ccc2O)c(=O)[nH]1,x,i,x,x,
c1ccc(SCCCCNC2CCCC2)cc1,1.17,i,x,x,
CCNC(=S)/N=C(/Nc1ccc(OC)cc1)Nc1nc(C)cc(C)n1,x,i,x,x,
CCCC(=O)Nc1ccccc1NC(=O)C1CCCCC1,0.03,i,x,x,
CS(=O)(=O)N1CCN(c2ccccc2NC(=O)c2cccc3ccccc23)CC1,x,i,x,x,
CCCc1cc(=O)[nH]c(SCC(=O)c2cc(C)n(CC(F)(F)F)c2C)n1,6.41*,i,i,i,CHO-K1 ctr=-13.3;KCNQ1 pot spec=74.1*;KCNQ2 pot confirm=-15.6;Kir2-1 sel=-47.8
O=C(CC12CC3CC(CC(C3)C1)C2)Nc1ccc(C(=O)O)cc1,x,i,x,x,
